# Results taken from PubChem BioAssay (EPA / NIEHS).
# Activity calls are given as the source filed them. Rule for the calls: active = hit-call score of the fitted dose curve at least 0.9, where 1 is the maximum; inactive = score below 0.9.
# Test system: not listed separately
# Assay: ATG_PBREM_CIS: Attagene CIS-FACTORIAL HepG2 Assay for human Phenobarbital-responsive Enhancer Module (PBREM) (AID 2282955)
# Settings: HepG2 PBREM cis-reporter, Attagene multiplexed transcription; actives raise or lower the signal
# Procedure, shortened: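 Endogenous transcription factor activity was read from reporter transcripts in transiently transfected human HepG2 liver cells after 24 h dosing. RT-PCR products were fluorescently labelled, HpaI-cut and sized by capillary electrophoresis; activity fitted bidirectionally against DMSO baseline.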
SMILES,AC50,outcome
COc1cc(-c2nc(NC(=O)c3cc4cc(C)cc(C)c4n3CC(=O)O)sc2CCC2CCCCC2)c(OC)cc1Cl,4.42 µM (active),
CCCCCCCCCCCC(=O)OC,,inactive
COCCOCCOC,,inactive
CCc1c(C(=O)NN2CCCCC2)nn(-c2ccc(Cl)cc2Cl)c1-c1ccc(Br)cc1,,inactive
CNC(=O)[C@H]1O[C@@H](n2cnc3c(NCc4cc(Cl)ccc4OCc4cc(C)no4)ncnc32)[C@H](O)[C@@H]1N,,inactive
C[Si]1(C)O[Si](C)(C)O[Si](C)(C)O[Si](C)(C)O1,,inactive
CCCCc1ccc2c(n1)[C@@H](c1ccc(OC)cc1C[C@H](C)C(=O)O)[C@H](C(=O)O)[C@H]2c1ccc2c(c1)OCO2,,inactive
O=C(O)CCCCC(=O)O,,inactive
CCCCN(CCCC)CCCC,,inactive
CN[C@H]1CC[C@@H](c2ccc(Cl)c(Cl)c2)c2ccc(S(N)(=O)=O)cc21,,inactive
Cc1cc(=O)[nH]c(=S)[nH]1,,inactive
Cc1nc(-c2ccc3c(c2)CCN(CCC2CCC(NC(=O)/C=C/c4ccc(F)cc4)CC2)CC3)no1 (stereo not given),,inactive
Cc1ccc(Cl)cc1,,inactive
Cc1ccccc1Cl,,inactive
COc1cc(/C=C/C(=O)CC(=O)/C=C/c2ccc(O)c(OC)c2)ccc1O,,inactive
Nc1nc(N)c2nc(CNc3ccc(C(=O)N[C@@H](CCC(=O)O)C(=O)O)cc3)cnc2n1,,inactive
COc1cc(S(=O)(=O)O)c(C)cc1N=Nc1c(O)ccc2cc(S(=O)(=O)O)ccc12,,inactive
CN1CCN(Cc2cc(-c3ccc4[nH]c(=O)oc4c3)co2)[C@@H](c2ccc(F)cc2)C1,,inactive
FC(F)(F)C(F)(F)C(F)(F)C(F)(F)C(F)(F)C(F)(F)CCI,,inactive
Cc1cc(NC(=O)C(=O)O)cc(C)c1Oc1ccc(O)c2c1CCC2,,inactive
O=C(O)Cc1ccccc1Nc1c(Cl)cccc1Cl,,inactive

# Molecular target: Paired box protein Pax-6 (Homo sapiens) (UniProt P26367)
# Sequence (P26367 whole entry, looked up): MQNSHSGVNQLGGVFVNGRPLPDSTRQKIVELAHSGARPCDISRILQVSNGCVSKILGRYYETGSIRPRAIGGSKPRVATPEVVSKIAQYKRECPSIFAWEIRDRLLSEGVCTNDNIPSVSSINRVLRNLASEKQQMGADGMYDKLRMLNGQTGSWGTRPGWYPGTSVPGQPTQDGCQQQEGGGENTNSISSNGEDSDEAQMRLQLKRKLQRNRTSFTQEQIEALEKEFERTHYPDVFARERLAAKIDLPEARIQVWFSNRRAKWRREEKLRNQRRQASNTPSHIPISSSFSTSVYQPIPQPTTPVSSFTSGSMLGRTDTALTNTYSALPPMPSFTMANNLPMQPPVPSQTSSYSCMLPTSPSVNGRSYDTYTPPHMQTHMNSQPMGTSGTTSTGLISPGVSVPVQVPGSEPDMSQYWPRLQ
# Assay: ATG_Pax6_CIS: Attagene CIS-FACTORIAL HepG2 Assay for human Paired Box 6 (PAX6) (AID 2282956)
# Settings: HepG2 CIS-FACTORIAL PAX6 reporter transcription, RNA readout; actives raise or lower the signal
# Procedure, shortened: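 HepG2 cells transiently transfected with cis-promoter-driven multiplexed reporter units sensing endogenous transcription factor activity; 24 h chemical exposure. Reporter mRNA quantified by RT-PCR, 6-FAM labelling, HpaI digestion and capillary electrophoresis; bidirectional fit versus DMSO baseline.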
SMILES,AC50,outcome
COc1cc(-c2nc(NC(=O)c3cc4cc(C)cc(C)c4n3CC(=O)O)sc2CCC2CCCCC2)c(OC)cc1Cl,14.2 µM (active),
CCCCCCCCCCCC(=O)OC,,inactive
COCCOCCOC,,inactive
CCCCCCCCCCO,,inactive
CCOC(=O)C(C)(C)Oc1ccc(Cl)cc1,,inactive
CC(CO)OC(C)CO (stereo not given) (tested in a mixture with another compound),,inactive
CCc1c(C(=O)NN2CCCCC2)nn(-c2ccc(Cl)cc2Cl)c1-c1ccc(Br)cc1,1.75 µM (active),
CNC(=O)[C@H]1O[C@@H](n2cnc3c(NCc4cc(Cl)ccc4OCc4cc(C)no4)ncnc32)[C@H](O)[C@@H]1N,,inactive
C[Si]1(C)O[Si](C)(C)O[Si](C)(C)O[Si](C)(C)O1,,inactive
CCCCc1ccc2c(n1)[C@@H](c1ccc(OC)cc1C[C@H](C)C(=O)O)[C@H](C(=O)O)[C@H]2c1ccc2c(c1)OCO2,,inactive
O=C(O)CCCCC(=O)O,,inactive
CCCCN(CCCC)CCCC,,inactive
CN[C@H]1CC[C@@H](c2ccc(Cl)c(Cl)c2)c2ccc(S(N)(=O)=O)cc21,,inactive
Cc1cc(=O)[nH]c(=S)[nH]1,,inactive
Cc1nc(-c2ccc3c(c2)CCN(CCC2CCC(NC(=O)/C=C/c4ccc(F)cc4)CC2)CC3)no1 (stereo not given),,inactive
Cc1ccc(Cl)cc1,,inactive
NC(=O)Cn1c(=O)cc(CCN2CCN(c3nccc4sccc34)CC2)c2ccc(F)cc21,,inactive
Cc1ccccc1Cl,,inactive
COc1cc(/C=C/C(=O)CC(=O)/C=C/c2ccc(O)c(OC)c2)ccc1O,46.6 µM (active),
Nc1nc(N)c2nc(CNc3ccc(C(=O)N[C@@H](CCC(=O)O)C(=O)O)cc3)cnc2n1,,inactive
COc1cc(S(=O)(=O)O)c(C)cc1N=Nc1c(O)ccc2cc(S(=O)(=O)O)ccc12,,inactive
CN1CCN(Cc2cc(-c3ccc4[nH]c(=O)oc4c3)co2)[C@@H](c2ccc(F)cc2)C1,47.4 µM (active),
FC(F)(F)C(F)(F)C(F)(F)C(F)(F)C(F)(F)C(F)(F)CCI,,inactive
Cc1nc(C)nc(N2C[C@@H](C)N(c3ccnc([C@@H](C)O)n3)[C@@H](C)C2)n1,,inactive
NS(=O)(=O)c1cc2c(cc1Cl)NCNS2(=O)=O,,inactive
Cc1c(C(=O)O)c(O)cc2c1C(=O)c1c(O)c([C@@H]3O[C@H](CO)[C@@H](O)[C@H](O)[C@H]3O)c(O)c(O)c1C2=O,,inactive
Cc1cc(NC(=O)C(=O)O)cc(C)c1Oc1ccc(O)c2c1CCC2,,inactive
O=C(O)Cc1ccccc1Nc1c(Cl)cccc1Cl,,inactive
O=c1[nH]cc(F)c(=O)[nH]1,,inactive
